MmCpn inh: inhibitors of Methanococcus maripaludis chaperonin TRiC (MmCpn); AID 504842; purified Mm-Cpn ATPase, ADP Transcreener TR-FRET; Potency, µM (doses to about 76.9 µM), inactives show at the highest dose activity, negative = inhibition, actives largely listed as inhibitors; 330,000 compounds, 0.031% hits; note: potency is the fitted concentration of half-maximal effect; nearly all actives have a fitted effect of over 80% in size
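Inhibition of chaperonin ATP hydrolysis is measured as reduced ADP production, detected by competitive TR-FRET in which signal falls with ADP. Final enzyme 25 nM and ATP 10 uM, reacted 30 min at 37°C.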
Sfp PPTase inh: Sfp phosphopantetheinyl transferase inhibition; Biochemical Sfp PPTase activity, qHTS; AID 1490; 310,000 compounds, 3.5% hits; Potency, µM, inactives show largest response in the series, negative = inhibition, hits mostly inhibitors;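 note: the enzyme is Sfp with the accession as filed and its product quenches rhodamine fluorescence; potency is the fitted concentration of half-maximal effect; 0% = enzyme reaction without inhibitor and -100% = no enzyme wells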
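Fluorescence-quenching assay: 15 nM Sfp-PPTase preincubated 15 min at room temperature with compound, then 5 uM rhodamine-CoA and 12.5 uM BHQ-2-labelled YbbR peptide added. Fluorescence (ex 525/em 598 nm) read at start and after 30 min; difference gives rate.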
G9a block: inhibitors of human histone lysine methyltransferase G9a; Q96KQ7; G9a H3K9 monomethylation, AlphaScreen, 2 h; 350,000 compounds, 8.8% hits; Potency, µM (top dose mostly 102 µM), for the others: at the top dose activity, negative = inhibition, usual class: inhibitors; AID 504332; note: potency is the fitted concentration of half-maximal effect; nearly all actives have a fitted effect of over 75% in size
Target sequence (Q96KQ7 913-1193 limits assumed): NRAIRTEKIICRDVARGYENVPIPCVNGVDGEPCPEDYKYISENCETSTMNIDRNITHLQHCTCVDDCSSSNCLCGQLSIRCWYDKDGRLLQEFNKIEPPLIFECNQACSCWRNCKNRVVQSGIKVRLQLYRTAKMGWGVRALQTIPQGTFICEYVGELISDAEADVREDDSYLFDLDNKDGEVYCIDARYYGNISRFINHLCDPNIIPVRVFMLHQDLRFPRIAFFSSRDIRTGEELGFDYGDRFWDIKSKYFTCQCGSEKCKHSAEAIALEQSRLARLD
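AlphaScreen read-out: biotin-H3K9 peptide (500 nM) methylation by 20 nM enzyme with 20 uM SAM, 2 h at room temperature after 15 min compound preincubation; anti-monomethyl H3K9 antibody plus donor/acceptor beads, 10 min dark.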
PLK1 PBD block: PLK1 (human) polo-box domain binding inhibition. Plk1 PBD binding of FITC phosphopeptide, fluorescence polarization. Potency, µM, for inactives: max response, negative = inhibition, most hits filed as inhibitors. 360,000 compounds, 2.8% hits. AID 720504; note: potency is the fitted concentration of half-maximal effect; series mostly up to about 57 µM; nearly all actives have a fitted effect of over 65% in size
VDR inh: vitamin D3 receptor (human) inhibition; P11473; VDR-SRC2-3 peptide fluorescence polarization, 2 h; Potency, µM, for inactives: max response, negative = inhibition, hits mostly inhibitors; 400,000 compounds, 0.93% hits; note: potency is the fitted concentration of half-maximal effect
Target sequence (P11473 whole entry, looked up): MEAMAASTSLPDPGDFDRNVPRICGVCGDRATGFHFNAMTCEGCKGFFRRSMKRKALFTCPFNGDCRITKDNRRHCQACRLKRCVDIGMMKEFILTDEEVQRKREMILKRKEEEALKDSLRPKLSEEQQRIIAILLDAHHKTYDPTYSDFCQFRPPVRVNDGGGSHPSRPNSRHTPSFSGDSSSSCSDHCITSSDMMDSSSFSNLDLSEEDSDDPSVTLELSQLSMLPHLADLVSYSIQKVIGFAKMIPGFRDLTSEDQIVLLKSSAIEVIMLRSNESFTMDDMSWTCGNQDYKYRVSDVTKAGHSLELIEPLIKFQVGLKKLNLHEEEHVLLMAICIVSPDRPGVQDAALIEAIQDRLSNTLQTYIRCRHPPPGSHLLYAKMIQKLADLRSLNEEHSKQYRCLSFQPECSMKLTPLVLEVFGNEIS
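After 23 nl compound addition and a short centrifugation, plates sat for 2 hours at ambient temperature; polarization of fluorescence then indicated loss of VDR binding to peptide SRC2-3.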
CCT modulator: modulators of cytosolic chaperonin (CCT/TRiC) activity; purified chaperonin ATPase assay, HTRF ADP detection, 30 min; activity change, % (no concentration beside the values), hits read low; 360,000 compounds, 0.3% hits; in the data active = activity change below about -30%
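TRiC at 40 or 20 nM final (batch-dependent) in 30 mM Tris pH 7.4, 100 mM KCl, 5 mM MgCl2, 1 mM DTT, with compound at single 76 uM and 10 uM ATP, 30 min at 37 deg C. ADP detected by HTRF Transcreener, 665/615 ratio.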
Active calls of the source: *; ? = inconclusive; nt = no result shown; ! = repeats disagree; [ ] = remark or other dose. Compounds with a hit are over-represented: about 10% of the library has one in this group of screens. Unless noted, calls come from the whole dose curve; as a rule, active = well fitted curve in the direction sought with a large enough effect; inconclusive = small, poorly fitted or top-dose-only effect, or another doubt; inactive = no such curve, though single readings can be large; an effect the other way counts as inactive or inconclusive. Unless noted, % is set by controls: 0 for no effect and ±100 for the full control effect.

SMILES	MmCpn inh	Sfp PPTase inh	G9a block	PLK1 PBD block	VDR inh	CCT modulator
CC[C@@H]1CC=C[C@H]2[C@H]1C(=O)N(Cc1ccccc1)[C@H]2c1ccoc1	1%	-5%	-3%[12.7 µM]	?	?	1
CC(=O)Nc1ccc2nc(-c3ccco3)[nH]c2c1	-8%	-1%	?	-11%	-25%	-7
Cc1ccc(NC(=O)c2ccccc2-c2ccccc2C(=O)O)cc1	1%	25%	26%[59 µM]	-2%	-18%	0
COCCn1c(C)cc(C(=O)CSc2nc(C)c(C)c(C)n2)c1C	-2%	40µM*	28µM*	?	-7%	-2
CCCCCCCC/C=C/CCCCCCCC(=O)NCCOP(=O)(O)O	nt	4%	nt	nt	28µM*	nt
COc1ccc(OC)c(CNS(=O)(=O)c2ccc3[nH]c4c(c3c2)CCCCC4)c1	nt	nt	13µM*	nt	-3%	nt
Cc1ccc(C)c(S(=O)(=O)N2CCNCC2)c1	0%	3%	-14%	-5%	-19%	-34*
Cc1cccnc1NC(=S)NC(=O)c1cccs1	0%	79µM*	?	-1%	8%	2
COC(=O)Cn1cccc1C(=O)c1ccccc1	1%	15%	-7%	-11%	6%	0
CCCCS(=N)(=O)CC[C@H](N)C(=O)O (some centres not stated)	nt	nt	10µM*!	nt	-6%	nt
CCCc1cc(=O)n2[nH]c(NCc3ccccc3OC)nc2n1	nt	nt	?	nt	16%	nt
Cc1cc2c(c(=O)n1Cc1ccccn1)C(c1ccc3c(c1)OCO3)C(C#N)=C(N)O2 (configuration not stated)	3%	13%	8%[12.7 µM]	-4%	-7%	2
O=C1Cc2cc(NS(=O)(=O)c3ccc(F)cc3)cc3c2N1CCC3	2%	nt	13%[2.33 µM]	-11%	-9%	-2
O=C(O)CCCCCCCCCCCc1ccccc1	1%	17%	52%	24µM*	-13%	-1
O=c1c(-c2ccccc2)c1-c1ccccc1	0%	13%	29%[59 µM]	nt	45µM*	nt
Cc1nnc2c(Nc3cccc(O)c3)nc3ccccc3n12	nt	nt	-3%[59 µM]	nt	5%	nt
O=S(=O)([N-]c1nc2ccccc2nc1-[n+]1ccc(-c2ccncc2)cc1)c1ccccc1	-1%	11%	-26%	17µM*	8%	1
CCCN(CCC)C[C@@H]1CCCCN1CCNC(=O)N1c2ccccc2C(=O)Nc2cccnc21	nt	-4%	nt	nt	4%	nt
Cc1ccc(CNC(=O)CSc2ncc(S(=O)(=O)c3ccc(C)c(Cl)c3)c(=O)[nH]2)cc1	nt	nt	4%[59 µM]	nt	9%	nt
COc1cc2c(cc1OC)CN(c1ccc(-c3ccccc3OC)nn1)CC2	-1%	-29%	4%[12.7 µM]	-23%	-8%	2
CC(C)(C)c1cc(NCc2ccccn2)n2ncc(-c3ccc(Cl)cc3)c2n1	0%	12%	nt	-2%	?	-2
COc1ccc(C(c2c[nH]c3ccccc23)c2c[nH]c3ccccc23)cc1O	0%	-8%	45µM*	nt	nt	nt
CCOc1ccccc1CNC(=O)C1CCN(C(=O)N2CC(CC)Oc3ccc(C)cc32)CC1 (configuration not stated)	nt	nt	-50%[59 µM]	nt	14%	nt
FC(F)(F)COc1nc(OCC(F)(F)F)nc(N2CCN(c3ccccc3)CC2)n1	-1%	1%	?	-1%	7%	0
CC(=O)Nc1nc(-c2ccccc2)c(-c2ccccc2)s1	nt	nt	nt	nt	4%	nt
SMILES	MmCpn inh	Sfp PPTase inh	G9a block	PLK1 PBD block	VDR inh	CCT modulator
Cc1cccc(N(Cc2cc3ccccc3[nH]c2=O)C(=O)c2cccc(Cl)c2)c1	nt	nt	?	nt	10%	nt
Cc1ccc(N=C2NC(=O)/C(=C/C=C/c3ccco3)S2)cc1	0%	?	11µM*	?	?	-9
CN(C)C(=O)CSc1nnc([C@H](Cc2ccccc2)NC(=O)OC(C)(C)C)o1	1%	-5%	40µM*	27µM*	-9%	1
CSc1cccc(NC(=O)COc2ccccc2)c1	-4%	-5%	10%[12.7 µM]	3µM*	-21%	-2
COc1ccc(NC(=O)c2cc(Cl)ccc2Cl)c([N+](=O)[O-])c1	1%	4%	24%[59 µM]	1%	-10%	0
C=CCOc1c(Br)cc(CNn2c(C)n[nH]c2=S)cc1OC	-4%	-14%	11µM*	-6%	-4%	0
Cc1cccc(NC(=O)CCC(=O)OCC(=O)c2ccc(Oc3ccc([N+](=O)[O-])cc3)cc2)c1	-6%	-7%	8.9µM*	11µM*	?	0
Cc1ccc2oc(C(=O)Nc3sc4c(c3C(=O)NCc3cccnc3)CCCC4)cc(=O)c2c1	nt	nt	-14%[59 µM]	nt	8%	nt
COc1ccc(NC(=O)Cn2cnc3c(nc4n3CCCCC4)c2=O)c(OC)c1	nt	nt	-31%[59 µM]	nt	5%	nt
O=C(COC(=O)c1ccccc1O)NNC(=O)c1ccc(Br)cc1	-3%	nt	?	-2%	?	-3
O=C(O)c1ccccc1Nc1ccc([N+](=O)[O-])cc1C(=O)O	-7%	16%	32µM*	0%	11%	2
Cc1ccc(NC(=S)NNc2ccc([N+](=O)[O-])cc2S(=O)(=O)Nc2ccccc2C(=O)O)cc1C	0%	40µM*	11µM*	27µM*	40µM*	2
CCOc1cccc(CC(=O)N2CCc3c([nH]c4ccc(OC)cc34)C2c2ccc(F)cc2)c1OCC (configuration not stated)	nt	nt	?	nt	2%	nt
COc1cccc(-c2nnc(SCC(=O)N3CCCC3=O)n2-c2ccccc2)c1	-5%	-1%	?	6%	-11%	0
Cc1nn2c(C)c(C(=O)Nc3ccccc3)cnc2c1C#N	-7%	14%	16µM*	2%	-4%	-5
C=CCSc1nc2ccsc2c(=O)n1-c1cccnc1	2%	?	1%	27µM*	-16%	-4
NC1=CC(=O)C(=O)c2ccccc21	nt	nt	nt	-22%	45µM*	0
CCOC(=O)C1CCN(c2nc(-c3ccc(Br)cc3)cs2)CC1	1%	nt	nt	nt	nt	nt
CCOC(=O)c1c(C)n(CCNC(C)=O)c2ccc(O)cc12	-4%	8%	-3%	0%	-6%	-1
Nc1cc(=O)[nH]c(SCC(=O)N2CCCc3ccccc32)n1	-1%	17%	8%[59 µM]	-4%	4%	0
Cc1ccc(S(=O)(=O)n2nc(-c3ccco3)nc2N)cc1	-1%	89µM*	nt	-5%	1%	-2
